Measured values as given in ChEMBL document CHEMBL2218924, “A broad activity screen in support of a chemogenomic map for kinase signalling research and drug discovery” (Biochem J, 2013).

Legend:
[1] = target: Tyrosine-protein kinase SYK (Homo sapiens) (UniProt P43405); conditions: at 10 µM
[2] = target: T1, Mitogen-activated protein kinase kinase kinase 7 (Homo sapiens) (UniProt O43318); conditions: at 1 µM
T1 sequence (whole entry): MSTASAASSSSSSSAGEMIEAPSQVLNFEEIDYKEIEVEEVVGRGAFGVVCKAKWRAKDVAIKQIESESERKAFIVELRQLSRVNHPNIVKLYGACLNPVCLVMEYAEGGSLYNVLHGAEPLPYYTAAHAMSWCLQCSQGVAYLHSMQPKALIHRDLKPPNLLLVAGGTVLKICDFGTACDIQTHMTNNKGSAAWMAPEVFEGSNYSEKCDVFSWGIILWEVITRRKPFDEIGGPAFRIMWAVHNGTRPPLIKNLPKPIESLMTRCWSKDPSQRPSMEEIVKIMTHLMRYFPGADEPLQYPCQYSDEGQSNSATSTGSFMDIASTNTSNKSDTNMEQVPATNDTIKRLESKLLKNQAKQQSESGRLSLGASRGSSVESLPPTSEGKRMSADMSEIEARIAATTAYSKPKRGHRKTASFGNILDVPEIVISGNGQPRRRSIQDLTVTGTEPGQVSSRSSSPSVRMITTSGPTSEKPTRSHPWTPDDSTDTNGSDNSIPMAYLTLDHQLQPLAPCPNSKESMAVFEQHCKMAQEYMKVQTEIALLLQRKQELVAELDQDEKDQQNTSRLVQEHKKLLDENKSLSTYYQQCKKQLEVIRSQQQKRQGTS

[3] = target: T1, Mitogen-activated protein kinase kinase kinase 7 (Homo sapiens); conditions: at 10 µM
[4] = target: T2, Serine/threonine-protein kinase TAO1 (Homo sapiens) (UniProt Q7L7X3); conditions: at 1 µM
T2 sequence (whole entry): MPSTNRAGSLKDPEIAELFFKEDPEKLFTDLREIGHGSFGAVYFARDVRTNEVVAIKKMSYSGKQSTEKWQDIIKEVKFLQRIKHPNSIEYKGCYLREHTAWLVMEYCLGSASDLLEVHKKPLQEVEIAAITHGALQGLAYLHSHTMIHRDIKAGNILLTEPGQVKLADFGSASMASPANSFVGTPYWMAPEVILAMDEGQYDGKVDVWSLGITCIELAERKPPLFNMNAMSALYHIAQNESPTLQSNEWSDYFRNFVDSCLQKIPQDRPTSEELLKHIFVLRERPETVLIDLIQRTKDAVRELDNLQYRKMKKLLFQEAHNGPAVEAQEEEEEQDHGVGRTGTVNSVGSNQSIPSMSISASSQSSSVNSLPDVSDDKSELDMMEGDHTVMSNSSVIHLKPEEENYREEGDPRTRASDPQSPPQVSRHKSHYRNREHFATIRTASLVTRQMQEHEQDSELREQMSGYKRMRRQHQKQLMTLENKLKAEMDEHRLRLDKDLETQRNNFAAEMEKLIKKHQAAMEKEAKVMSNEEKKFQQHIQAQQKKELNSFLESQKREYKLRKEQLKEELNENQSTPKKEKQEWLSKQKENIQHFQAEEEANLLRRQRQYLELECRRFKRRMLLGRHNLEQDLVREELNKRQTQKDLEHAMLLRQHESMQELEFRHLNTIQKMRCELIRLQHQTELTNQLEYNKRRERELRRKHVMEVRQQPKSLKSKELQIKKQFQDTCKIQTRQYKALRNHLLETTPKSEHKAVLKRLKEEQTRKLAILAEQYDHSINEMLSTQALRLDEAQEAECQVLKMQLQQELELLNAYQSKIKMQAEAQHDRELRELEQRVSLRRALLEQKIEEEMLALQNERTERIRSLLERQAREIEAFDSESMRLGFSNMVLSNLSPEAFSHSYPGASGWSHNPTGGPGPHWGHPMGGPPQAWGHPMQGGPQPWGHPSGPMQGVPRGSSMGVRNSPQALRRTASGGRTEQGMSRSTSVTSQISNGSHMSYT

[5] = target: T2, Serine/threonine-protein kinase TAO1 (Homo sapiens); conditions: at 10 µM
[6] = target: T3, Serine/threonine-protein kinase TAO2 (Homo sapiens) (UniProt Q9UL54); conditions: at 1 µM
T3 sequence (whole entry): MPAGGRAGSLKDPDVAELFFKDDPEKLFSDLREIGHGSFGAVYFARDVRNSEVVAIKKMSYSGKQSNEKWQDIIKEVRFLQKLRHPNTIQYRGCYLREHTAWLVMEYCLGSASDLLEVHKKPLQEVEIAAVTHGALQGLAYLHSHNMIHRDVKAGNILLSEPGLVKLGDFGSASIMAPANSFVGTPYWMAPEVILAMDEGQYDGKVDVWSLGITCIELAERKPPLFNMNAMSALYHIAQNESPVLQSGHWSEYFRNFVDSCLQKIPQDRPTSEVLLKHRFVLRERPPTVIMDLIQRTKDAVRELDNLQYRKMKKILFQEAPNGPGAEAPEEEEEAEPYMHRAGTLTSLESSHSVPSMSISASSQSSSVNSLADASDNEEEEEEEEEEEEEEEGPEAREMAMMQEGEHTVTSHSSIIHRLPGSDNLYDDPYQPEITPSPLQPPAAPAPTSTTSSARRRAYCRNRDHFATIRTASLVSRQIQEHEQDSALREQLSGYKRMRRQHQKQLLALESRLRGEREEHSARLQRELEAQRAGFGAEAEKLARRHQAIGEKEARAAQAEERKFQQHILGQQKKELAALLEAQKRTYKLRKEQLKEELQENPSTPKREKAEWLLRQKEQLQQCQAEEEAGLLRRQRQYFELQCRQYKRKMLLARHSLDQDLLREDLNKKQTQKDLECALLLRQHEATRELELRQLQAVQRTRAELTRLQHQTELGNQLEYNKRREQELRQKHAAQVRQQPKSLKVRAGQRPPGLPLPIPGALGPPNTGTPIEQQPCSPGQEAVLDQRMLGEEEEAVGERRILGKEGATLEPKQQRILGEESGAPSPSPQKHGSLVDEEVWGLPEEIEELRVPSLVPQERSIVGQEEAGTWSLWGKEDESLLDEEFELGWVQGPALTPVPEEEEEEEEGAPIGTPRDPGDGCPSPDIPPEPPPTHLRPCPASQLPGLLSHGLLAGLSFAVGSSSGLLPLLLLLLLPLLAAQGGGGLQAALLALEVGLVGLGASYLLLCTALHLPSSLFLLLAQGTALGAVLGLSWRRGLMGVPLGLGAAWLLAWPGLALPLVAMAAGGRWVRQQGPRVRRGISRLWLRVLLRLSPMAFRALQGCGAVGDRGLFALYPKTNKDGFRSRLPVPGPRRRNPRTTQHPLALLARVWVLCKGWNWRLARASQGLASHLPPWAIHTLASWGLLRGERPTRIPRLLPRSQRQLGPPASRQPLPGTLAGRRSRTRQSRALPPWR

[7] = target: T3, Serine/threonine-protein kinase TAO2 (Homo sapiens); conditions: at 10 µM
[8] = target: T4, Serine/threonine-protein kinase TAO3 (Homo sapiens) (UniProt Q9H2K8); conditions: at 1 µM
T4 sequence (whole entry): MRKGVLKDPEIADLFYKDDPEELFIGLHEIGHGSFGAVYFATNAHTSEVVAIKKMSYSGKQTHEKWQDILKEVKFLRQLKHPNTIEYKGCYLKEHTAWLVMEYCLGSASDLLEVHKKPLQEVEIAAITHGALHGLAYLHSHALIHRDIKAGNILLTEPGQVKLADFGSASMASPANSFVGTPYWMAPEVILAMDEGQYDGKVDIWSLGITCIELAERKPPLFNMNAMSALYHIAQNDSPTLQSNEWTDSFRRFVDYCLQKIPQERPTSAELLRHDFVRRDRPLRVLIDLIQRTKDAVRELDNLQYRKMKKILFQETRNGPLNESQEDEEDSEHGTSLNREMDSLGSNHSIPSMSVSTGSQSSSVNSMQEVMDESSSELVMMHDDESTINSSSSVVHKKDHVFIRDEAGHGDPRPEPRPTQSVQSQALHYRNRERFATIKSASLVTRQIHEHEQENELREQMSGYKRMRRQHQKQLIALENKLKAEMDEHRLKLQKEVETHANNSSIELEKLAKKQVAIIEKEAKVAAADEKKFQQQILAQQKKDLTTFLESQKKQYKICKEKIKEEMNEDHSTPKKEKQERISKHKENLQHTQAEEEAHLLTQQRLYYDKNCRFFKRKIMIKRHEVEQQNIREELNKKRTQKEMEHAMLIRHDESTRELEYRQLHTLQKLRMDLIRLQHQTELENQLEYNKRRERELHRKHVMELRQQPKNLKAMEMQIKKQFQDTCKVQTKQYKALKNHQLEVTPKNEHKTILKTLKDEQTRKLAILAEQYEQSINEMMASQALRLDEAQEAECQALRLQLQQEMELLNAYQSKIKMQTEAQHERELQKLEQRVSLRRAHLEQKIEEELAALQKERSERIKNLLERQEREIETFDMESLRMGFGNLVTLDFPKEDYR

[9] = target: T4, Serine/threonine-protein kinase TAO3 (Homo sapiens); conditions: at 10 µM
[10] = target: T5, Serine/threonine-protein kinase TBK1 (Homo sapiens) (UniProt Q9UHD2); conditions: at 1 µM
T5 sequence (whole entry): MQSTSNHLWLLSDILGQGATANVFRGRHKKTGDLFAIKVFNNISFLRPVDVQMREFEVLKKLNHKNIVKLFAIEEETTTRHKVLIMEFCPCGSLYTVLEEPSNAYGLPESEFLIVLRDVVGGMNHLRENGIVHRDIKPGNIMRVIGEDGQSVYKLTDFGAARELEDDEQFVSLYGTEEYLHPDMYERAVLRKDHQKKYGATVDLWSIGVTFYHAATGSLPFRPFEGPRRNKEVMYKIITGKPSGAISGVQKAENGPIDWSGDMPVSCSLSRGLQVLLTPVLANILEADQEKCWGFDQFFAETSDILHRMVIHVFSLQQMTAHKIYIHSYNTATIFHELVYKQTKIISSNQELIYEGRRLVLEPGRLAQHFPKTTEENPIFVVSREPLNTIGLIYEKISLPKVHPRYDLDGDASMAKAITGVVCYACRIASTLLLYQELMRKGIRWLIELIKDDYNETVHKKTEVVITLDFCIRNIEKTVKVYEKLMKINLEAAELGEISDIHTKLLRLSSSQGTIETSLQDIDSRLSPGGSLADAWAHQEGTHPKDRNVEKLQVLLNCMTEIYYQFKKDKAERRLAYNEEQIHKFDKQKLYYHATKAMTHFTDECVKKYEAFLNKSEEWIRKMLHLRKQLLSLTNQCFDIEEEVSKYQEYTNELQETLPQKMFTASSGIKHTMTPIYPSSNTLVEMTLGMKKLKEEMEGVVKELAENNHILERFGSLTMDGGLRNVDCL

| Compound | residual activity [1] [%] | residual activity [2] [%] | residual activity [3] [%] | residual activity [4] [%] | residual activity [5] [%] | residual activity [6] [%] | residual activity [7] [%] | residual activity [8] [%] | residual activity [9] [%] | residual activity [10] [%] |
| --- | --- | --- | --- | --- | --- | --- | --- | --- | --- | --- |
| Nc1n[nH]c2nnc(-c3c(-c4ccccc4)nn4ccccc34)cc12 | 110 | 90 | 77 | 87 | 56 | 90 | 50 | 87 | 40 | 75 |
| O=C1Nc2ccc(Br)cc2/C1=C\c1cc2c([nH]1)CCCC2 | 100 |  |  | 104 | 98 | 111 |  |  |  | 59 |
| CNc1cc2c(Nc3cccc(Br)c3)ncnc2cn1 | 90 | 91 | 90 | 100 | 81 | 110 | 75 | 95 | 90 | 79 |
| c1ccc(-c2n[nH]c3c2oc2ccccc23)cc1 | 82 | 88 | 100 |  | 72 | 98 | 78 | 95 | 73 | 67 |
| CC#CC(=O)Nc1cc2c(Nc3ccc(F)c(Cl)c3)ncnc2cn1 | 87 | 91 | 96 | 104 | 89 | 97 | 80 | 96 | 95 | 78 |
| CCN(CC)C(=O)c1ccc(Nc2nc(OCC3CCCCC3)c3nc[nH]c3n2)cc1 | 13 | 47 | 7 | 52 | 10 | 51 | 6 | 70 | 16 | 15 |
| COc1cc2ncc(-c3ccccc3)nc2cc1OC | 100 | 98 | 82 |  | 91 |  |  |  |  | 91 |
| O=C1NC(=O)c2c1c1c3ccccc3[nH]c1c1[nH]c3cc(Br)ccc3c21 | 79 | 94 | 84 | 92 | 92 | 103 | 92 | 93 | 94 | 75 |
| N#Cc1cnc2cnc(NCc3cccnc3)cc2c1Nc1ccc(F)c(Cl)c1 | 2 |  | 87 |  |  |  |  | 18 | 7 | 5 |
| Cn1nc2c3c(cccc31)C(=O)c1ccccc1-2 | 100 | 87 | 46 | 94 | 88 |  | 95 | 91 | 90 | 67 |
